PubChem BioAssay
Results filed as inconclusive are left out. Calls of active or inactive are those of the source.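 How the source made its calls, unless noted: active means percent response above a set limit, the screen-wide mean plus 3 SD (cut at about 130% in these data); inactive means the rest.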

What was measured:
[1] = yeast TOR pathway RPL19A-GFP modulators, primary screen, cell-based, S. cerevisiae, multiplex flow cytometry (AID 1862; in the data active means percent of DMSO control GFP below about 86%;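 further: lower values mimic rapamycin by blocking the RPL19A rise seen in DMSO cells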); settings: S. cerevisiae RPL19A-GFP strain, flow cytometry fluorescence, 3 h; at 10 µM; stronger effect = lower value
[2] = modulators of MEP2-GFP levels in yeast, primary screen, S. cerevisiae, multiplex flow cytometry (AID 1867;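 active means GFP response, as percent of the DMSO control, above the screen-wide mean plus 3 SD, about 139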;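 further: median GFP channel fluorescence of barcode-gated MEP2-GFP cells measured by flow cytometry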); settings: S. cerevisiae MEP2-GFP strain, 3 h, at 10 µM, stronger effect = higher value, 100% means same as DMSO wells
[3] = modulators of CIT2-GFP expression in yeast, primary screen, S. cerevisiae, GFP fusion, multiplex flow cytometry (AID 1870); settings: 3 h, at 10 µM, stronger effect = higher value;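 further: barcoded CIT2-GFP strain pooled with four other GFP strains with rapamycin as positive control; median GFP fluorescence per well over plate mean of DMSO wells so 100% = DMSO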
[4] = modulators of LAP4-GFP expression in yeast, primary screen, S. cerevisiae, multiplex flow cytometry (AID 1873;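 active means GFP signal, as percent of the solvent control, above the screen mean plus 3 SD, about 149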); settings: 3 h, at 10 µM, stronger effect = higher value
[5] = modulators of AGP1-GFP expression in yeast TOR pathway, primary screen, cell-based, multiplex flow cytometry, S. cerevisiae (AID 1887;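 active means GFP signal above the screen-wide mean plus 3 SD, that is over about 124.5% of the solvent control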;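 further: AGP1-GFP fusion strain of S. cerevisiae within a five-strain barcoded multiplex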); settings: 3 h, at 10 µM, stronger effect = higher value
[6] = inhibitors of CD8+ T cell-vesicle binding, pilot screen, LFA-1/ICAM-1 modulator project, MLPCN validation set, flow cytometry (AID 2523;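 active means response below a set limit, under 55% cells CD8-positive and vesicle-bound, and CD8 cells' 90th-percentile brightness under 279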;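 on vesicle binding response: mean PE anti-B7-1 fluorescence of CD8+ cells relative to row control; 100% = QL9-loaded vesicles with DMSO vehicle in the same plate row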); settings: 2C mouse CD8+ T cells, at 7 µM, stronger effect = lower value; double positive events: measured here: CD8+/vesicle+ event percentage
[7] = molecular target: Integrin beta-1 (Homo sapiens) + Integrin alpha-4 (Homo sapiens) (UniProt P13612+P05556); test: inhibition of HUTS-21 binding to VLA-4, pilot screen, VLA-4 allosteric modulator project, U937 cells, HUTS-21 mAb, flow cytometry, validation set (AID 2674;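 active means inhibition above 50%, about 3 SD of the validation set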;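 further: antibody binding induced by the VLA-4 ligand LDV present at three times its Kd; 0% = LDV ligand with antibody and no compound and 100% = antibody without LDV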); settings: HUTS-21 LIBS mAb binding, at 6.7 µM, stronger effect = higher value, binding induced by LDV ligand
Integrin beta-1 (Homo sapiens) + Integrin alpha-4 (Homo sapiens), sequence (P05556 whole entry, looked up): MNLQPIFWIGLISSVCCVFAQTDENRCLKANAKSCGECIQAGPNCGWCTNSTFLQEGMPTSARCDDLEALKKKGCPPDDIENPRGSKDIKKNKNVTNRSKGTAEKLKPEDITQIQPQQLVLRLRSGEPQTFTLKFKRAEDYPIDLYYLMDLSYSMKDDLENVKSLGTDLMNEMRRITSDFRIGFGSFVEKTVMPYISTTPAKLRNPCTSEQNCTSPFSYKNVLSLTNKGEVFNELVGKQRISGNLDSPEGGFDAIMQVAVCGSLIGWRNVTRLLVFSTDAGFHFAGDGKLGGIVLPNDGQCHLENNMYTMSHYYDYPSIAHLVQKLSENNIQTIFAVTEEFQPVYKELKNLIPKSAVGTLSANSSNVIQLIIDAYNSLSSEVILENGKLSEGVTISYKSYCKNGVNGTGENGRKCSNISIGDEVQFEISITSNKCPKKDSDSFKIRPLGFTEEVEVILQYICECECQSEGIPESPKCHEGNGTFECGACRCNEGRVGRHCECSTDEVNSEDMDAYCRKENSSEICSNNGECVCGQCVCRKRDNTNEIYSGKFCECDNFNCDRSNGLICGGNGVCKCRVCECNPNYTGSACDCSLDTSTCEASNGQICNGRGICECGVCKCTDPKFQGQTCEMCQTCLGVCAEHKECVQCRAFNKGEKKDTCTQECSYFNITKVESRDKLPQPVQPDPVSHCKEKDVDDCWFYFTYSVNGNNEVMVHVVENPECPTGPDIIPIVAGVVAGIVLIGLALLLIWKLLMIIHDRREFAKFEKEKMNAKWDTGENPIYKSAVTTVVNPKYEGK
Integrin beta-1 (Homo sapiens) + Integrin alpha-4 (Homo sapiens), sequence (P13612 whole entry, looked up): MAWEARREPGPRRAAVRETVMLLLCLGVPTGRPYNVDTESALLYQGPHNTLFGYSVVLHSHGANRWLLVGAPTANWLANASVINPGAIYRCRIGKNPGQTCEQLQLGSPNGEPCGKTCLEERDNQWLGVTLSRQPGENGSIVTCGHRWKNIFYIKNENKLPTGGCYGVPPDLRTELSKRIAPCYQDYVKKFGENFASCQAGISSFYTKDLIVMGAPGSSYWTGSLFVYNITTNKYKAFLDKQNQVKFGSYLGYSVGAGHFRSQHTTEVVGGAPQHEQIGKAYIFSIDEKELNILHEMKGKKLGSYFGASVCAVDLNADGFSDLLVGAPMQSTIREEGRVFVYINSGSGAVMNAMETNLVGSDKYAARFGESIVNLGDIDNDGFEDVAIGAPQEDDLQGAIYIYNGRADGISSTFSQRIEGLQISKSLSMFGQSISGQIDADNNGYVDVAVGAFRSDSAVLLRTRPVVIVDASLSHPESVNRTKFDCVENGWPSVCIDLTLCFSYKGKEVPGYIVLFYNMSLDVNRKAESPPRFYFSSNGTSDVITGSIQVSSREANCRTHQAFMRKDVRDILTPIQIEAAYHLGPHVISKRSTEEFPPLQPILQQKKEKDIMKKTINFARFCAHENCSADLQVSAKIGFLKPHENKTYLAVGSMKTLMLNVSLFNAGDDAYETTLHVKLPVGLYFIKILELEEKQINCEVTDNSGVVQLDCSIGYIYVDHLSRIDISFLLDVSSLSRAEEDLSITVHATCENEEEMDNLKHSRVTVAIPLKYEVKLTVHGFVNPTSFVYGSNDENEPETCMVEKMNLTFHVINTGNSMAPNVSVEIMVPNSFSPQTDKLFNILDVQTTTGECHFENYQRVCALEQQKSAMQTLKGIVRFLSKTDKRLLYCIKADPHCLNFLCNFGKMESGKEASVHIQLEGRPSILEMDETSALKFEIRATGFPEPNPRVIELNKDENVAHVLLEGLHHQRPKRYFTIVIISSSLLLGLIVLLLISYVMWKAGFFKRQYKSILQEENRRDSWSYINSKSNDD

[8] = superoxide lowering in aged yeast cells, pilot screen, validation compound set (AID 2706;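 active means superoxide response below 65% of plate, a cut near 3 SD across the whole screen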;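 further: yeast exposed to compound for one week at 30 degrees C before staining; 100% = mean of all compound wells on the same plate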); settings: S. cerevisiae aging, superoxide DHE fluorescence; at 10 µM, stronger effect = lower value
[9] = molecular target: Beta-adrenergic receptor kinase 1 (Homo sapiens) (UniProt P25098); test: GRK2 binders displacing RNA aptamer, biochemical, validation, human GRK2, bead flow cytometry (AID 488806;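 active means aptamer binding inhibition above 30%, about 3 SD of noise from non-fluorescent compounds; inactive means inhibition at or below 30%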); settings: bead-bound GRK2, FAM-aptamer displacement, at 10 µM, stronger effect = higher value
Beta-adrenergic receptor kinase 1 (Homo sapiens), sequence (P25098 whole entry, looked up): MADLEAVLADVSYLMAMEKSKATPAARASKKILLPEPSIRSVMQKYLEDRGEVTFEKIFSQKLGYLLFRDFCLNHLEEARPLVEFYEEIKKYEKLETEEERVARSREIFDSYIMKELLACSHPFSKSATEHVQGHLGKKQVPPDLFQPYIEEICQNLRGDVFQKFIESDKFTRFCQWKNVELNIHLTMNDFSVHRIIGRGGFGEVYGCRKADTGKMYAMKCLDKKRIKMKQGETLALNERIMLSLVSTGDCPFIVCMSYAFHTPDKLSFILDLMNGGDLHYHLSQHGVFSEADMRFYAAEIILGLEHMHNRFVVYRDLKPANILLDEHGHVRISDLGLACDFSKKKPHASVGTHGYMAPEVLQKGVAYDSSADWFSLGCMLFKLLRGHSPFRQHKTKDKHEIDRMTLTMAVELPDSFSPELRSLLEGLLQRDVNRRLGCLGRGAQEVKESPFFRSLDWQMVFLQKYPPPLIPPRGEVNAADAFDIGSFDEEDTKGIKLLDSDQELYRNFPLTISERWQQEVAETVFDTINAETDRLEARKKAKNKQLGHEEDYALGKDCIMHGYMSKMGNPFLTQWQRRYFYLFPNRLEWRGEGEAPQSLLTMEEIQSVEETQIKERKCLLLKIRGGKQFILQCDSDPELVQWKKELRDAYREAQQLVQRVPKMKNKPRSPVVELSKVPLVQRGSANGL

[10] = molecular target: AP-2 complex subunit beta (Homo sapiens) (UniProt P63010); test: inhibitors of arrestin peptide binding to AP2, pilot screen, biochemical, validation set, GST-AP2 beads, flow cytometry (AID 504541;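 active means inhibition above 54%, about 3 SD of non-fluorescent compounds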;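 further: AP2 carries R879A mutation and is captured from E. coli lysate; bead-bound FITC arrestin peptide fluorescence measuring arrestin peptide binding to AP2; 0% = DMSO wells and 100% = excess unlabeled arrestin peptide control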); settings: FITC arrestin peptide, at 10 µM, stronger effect = higher value, AP2 beta2 appendage fragment, R879A mutant
AP-2 complex subunit beta (Homo sapiens), sequence (P63010 whole entry, looked up, the tested form may be a part, one chain of several): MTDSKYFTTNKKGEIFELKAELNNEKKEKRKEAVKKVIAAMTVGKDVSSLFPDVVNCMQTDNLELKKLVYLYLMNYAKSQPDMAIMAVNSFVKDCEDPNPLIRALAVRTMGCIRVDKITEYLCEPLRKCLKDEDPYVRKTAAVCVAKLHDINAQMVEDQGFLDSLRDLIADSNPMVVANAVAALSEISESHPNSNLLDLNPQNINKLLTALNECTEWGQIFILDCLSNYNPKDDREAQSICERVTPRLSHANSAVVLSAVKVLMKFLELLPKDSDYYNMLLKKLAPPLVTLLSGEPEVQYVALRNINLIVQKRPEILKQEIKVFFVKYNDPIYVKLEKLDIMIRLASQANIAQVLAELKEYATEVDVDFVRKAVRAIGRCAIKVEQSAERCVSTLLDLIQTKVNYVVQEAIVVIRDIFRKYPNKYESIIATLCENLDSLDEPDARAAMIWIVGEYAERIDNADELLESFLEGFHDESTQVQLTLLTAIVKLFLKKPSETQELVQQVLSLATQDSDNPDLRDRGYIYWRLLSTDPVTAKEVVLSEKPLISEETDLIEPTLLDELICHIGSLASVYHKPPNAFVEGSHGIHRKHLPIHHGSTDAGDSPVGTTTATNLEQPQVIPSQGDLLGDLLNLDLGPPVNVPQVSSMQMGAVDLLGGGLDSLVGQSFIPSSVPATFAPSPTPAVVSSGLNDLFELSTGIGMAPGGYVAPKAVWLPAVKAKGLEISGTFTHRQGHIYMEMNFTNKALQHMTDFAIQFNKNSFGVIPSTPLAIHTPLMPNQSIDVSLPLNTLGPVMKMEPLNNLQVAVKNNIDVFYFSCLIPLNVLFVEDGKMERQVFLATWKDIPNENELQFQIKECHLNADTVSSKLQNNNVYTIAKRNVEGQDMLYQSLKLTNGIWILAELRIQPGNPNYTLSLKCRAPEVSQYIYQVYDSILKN

[11] = yeast V-ATPase proton transport modulators, S. cerevisiae, pHLuorin, HTS validation (AID 504600; in the data active means response above about 15%;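 further: plate controls were DMSO for no effect and reference compound for full effect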); settings: S. cerevisiae pHLuorin cytosolic pH, at 10 µM, stronger effect = higher value
[12] = system: anti-desmoglein-3 scFv antibody binding to human DSG3; test: inhibitors of anti-DSG3 scFv binding to DSG3, pilot screen, biochemical, validation compound set, bead-based, flow cytometry (AID 588368;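 active means binding below the plate cutoff, the plate median minus 3 SD, with a reading above zero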;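 further: signal is the median channel fluorescence of bead-bound GFP antibody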); settings: Protein G beads, DSG3-Fc, scFv-GFP binding, at 10 µM, stronger effect = lower value
[13] = inhibitors of fungal efflux pumps CDR1, CDR2, MDR1, pilot screen, validation compound set, multiplex, phenotypic (AID 588506;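 active means efflux inhibition above 0.42, the validation set average plus 4 SD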;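 further: Nile Red retained in cells so higher fluorescence means more efflux inhibition; 0 = negative control wells and 1 = enniatin B 25 µM full block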); settings: S. cerevisiae pump-expressing triplex, Nile Red efflux flow cytometry; at 10 µM; stronger effect = higher value; the pumps come from Candida albicans
[14] = molecular target: ATP-binding cassette sub-family B member 6 (Homo sapiens) (UniProt Q9NP58); test: ABCB6 transporter inhibitors, pilot screen, K562-ABCB6 cells, flow cytometry, validation set (AID 588550;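 active means inhibition above the screen-wide mean plus 3 SD, about 51%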;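 further: 0% = DMSO wells and 100% = benzethonium chloride 70 µM positive control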); settings: K562-ABCB6 porphyrin accumulation, 1 h, at 10 µM, stronger effect = higher value
ATP-binding cassette sub-family B member 6 (Homo sapiens), sequence (Q9NP58 whole entry, looked up): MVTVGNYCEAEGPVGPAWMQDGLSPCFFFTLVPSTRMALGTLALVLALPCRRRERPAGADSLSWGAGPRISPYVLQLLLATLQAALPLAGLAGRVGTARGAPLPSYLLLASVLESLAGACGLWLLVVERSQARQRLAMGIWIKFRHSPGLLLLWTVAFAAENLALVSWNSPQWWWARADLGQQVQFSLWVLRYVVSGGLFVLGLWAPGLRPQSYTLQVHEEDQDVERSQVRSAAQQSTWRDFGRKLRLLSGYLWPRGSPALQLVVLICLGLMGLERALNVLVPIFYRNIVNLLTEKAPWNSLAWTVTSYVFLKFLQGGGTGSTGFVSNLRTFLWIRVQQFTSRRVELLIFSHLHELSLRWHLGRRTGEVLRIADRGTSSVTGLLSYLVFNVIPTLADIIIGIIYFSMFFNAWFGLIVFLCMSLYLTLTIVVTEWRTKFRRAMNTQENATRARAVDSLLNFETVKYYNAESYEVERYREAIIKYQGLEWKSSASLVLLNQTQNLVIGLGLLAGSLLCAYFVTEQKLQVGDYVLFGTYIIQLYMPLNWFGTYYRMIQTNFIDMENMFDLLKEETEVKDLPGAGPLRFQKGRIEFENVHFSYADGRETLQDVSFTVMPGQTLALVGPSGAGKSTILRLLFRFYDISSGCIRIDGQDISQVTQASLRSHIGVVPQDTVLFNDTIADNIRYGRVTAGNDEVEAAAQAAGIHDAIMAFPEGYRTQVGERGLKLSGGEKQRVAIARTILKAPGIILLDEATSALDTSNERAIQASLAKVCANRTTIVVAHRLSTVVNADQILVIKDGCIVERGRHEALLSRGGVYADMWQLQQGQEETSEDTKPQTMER

[15] = promoters of myeloid differentiation in arrested cells, primary screen, cell-based, GFP/MAC1 double positive, flow cytometry, validation set (AID 588685;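 active means differentiation response of at least 50%, scaled between solvent and reference control, from cells with both markers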;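 further: compound exposure lasts four days before antibody staining and flow analysis; 0% = DMSO wells and 100% = 5 µM fulvestrant positive control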); settings: ER-HoxA9 marrow cells, stronger effect = higher value, normalized: vehicle 0, fulvestrant 100

COc1cc2nc(N3CCN(C(=O)C4COc5ccccc5O4)CC3)nc(N)c2cc1OC (centres undefined)
61.4%: double positive events [6]
active: superoxide response (% of plate) [8] 57.2%
inactive: percent of DMSO control GFP [1] 101% | GFP response vs DMSO [2] 108% | percent response of DMSO control [3] 104% | GFP response vs DMSO [4] 110% | GFP response, % of DMSO [5] 116% | vesicle binding response [6] 203% | inhibition [7] -8.78% | aptamer binding inhibition [9] 1% | inhibition [10] 26.5% | response [11] -4.66% | binding (% of control) [12] 108% | efflux inhibition (fraction of control) [13] 0 | inhibition [14] -6% | differentiation response [15] 3.88%

COc1ccc(OC)c(-n2c(Cn3c(-c4ccccn4)nc4ccccc43)n[nH]c2=S)c1
62.6%: double positive events [6]
inactive: percent of DMSO control GFP [1] 98.5% | GFP response vs DMSO [2] 101% | percent response of DMSO control [3] 93% | GFP response vs DMSO [4] 90.3% | GFP response, % of DMSO [5] 91.8% | vesicle binding response [6] 144% | inhibition [7] 7.22% | superoxide response (% of plate) [8] 97.4% | aptamer binding inhibition [9] 1% | inhibition [10] 6.75% | response [11] -0.2% | binding (% of control) [12] 105% | inhibition [14] -8% | differentiation response [15] -9.89%
active: efflux inhibition (fraction of control) [13] 0.44

Cc1nc(C)c(C)nc1C
64.7%: double positive events [6]
inactive: percent of DMSO control GFP [1] 101% | GFP response vs DMSO [2] 101% | percent response of DMSO control [3] 102% | GFP response vs DMSO [4] 100% | GFP response, % of DMSO [5] 103% | vesicle binding response [6] 132% | inhibition [7] 12.8% | superoxide response (% of plate) [8] 104% | aptamer binding inhibition [9] -3% | inhibition [10] 31.6% | response [11] -7.78% | binding (% of control) [12] 103% | efflux inhibition (fraction of control) [13] 0.25 | inhibition [14] 8% | differentiation response [15] 3.03%

CCOC(=O)c1cnc2ccccc2c1NCCO
inactive: percent of DMSO control GFP [1] 108% | GFP response vs DMSO [2] 99.9% | percent response of DMSO control [3] 109% | GFP response vs DMSO [4] 102% | GFP response, % of DMSO [5] 103% | vesicle binding response [6] 186% | inhibition [7] 1.62% | superoxide response (% of plate) [8] 98.1% | aptamer binding inhibition [9] 0% | inhibition [10] -2.19% | response [11] 5.12% | binding (% of control) [12] 99.8% | efflux inhibition (fraction of control) [13] -0.12 | inhibition [14] 7% | differentiation response [15] -18%
61.1%: double positive events [6]
